IMPase inh = membrane-permeable compound that blocks inositol monophosphatase; inhibition (IP1 accumulation), % at 46.1 µM; 120,000 tested, under 10 active; AID 901; CHO-M1 cells, IP1 accumulation, HTRF TR-FRET ratio; active means well fitted curve in the direction sought with a large enough effect in the signal ratio, not every such curve was filed as active; inconclusive means small, poorly fitted or top-dose-only effect, or a change in a side signal; inactive means no such curve, though single readings can be large or run the other way; the % refers to the signal ratio;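 further: cells stimulated with carbachol in lithium chloride buffer; plate controls were DMSO basal wells for no effect and reference inhibitor wells for full effect; higher means more IMPase inhibition seen as more IP1 and lower FRET ratio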
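Measured: the HTRF emission ratio (665/620 nm) plus the 620 nm donor channel, each fitted to the Hill equation to give AC50. Cells were CHO-M1 given compounds up to 46 uM and a 30 min carbachol stimulation at 37C.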
ALDH1A1 inh = ALDH1A1 (human) enzyme inhibition. 220,000 tested, 7.3% active. Potency, µM (series often up to 75.3 µM), without a hit: at the highest dose activity, negative = inhibition, most hits filed as inhibitors. Purified ALDH1A1, NADH fluorescence, propionaldehyde substrate. AID 1030. P00352;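 further: potency means the concentration at half of the fitted maximal effect; plate controls were no enzyme wells and a reference inhibitor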
Target sequence (P00352 whole entry, looked up): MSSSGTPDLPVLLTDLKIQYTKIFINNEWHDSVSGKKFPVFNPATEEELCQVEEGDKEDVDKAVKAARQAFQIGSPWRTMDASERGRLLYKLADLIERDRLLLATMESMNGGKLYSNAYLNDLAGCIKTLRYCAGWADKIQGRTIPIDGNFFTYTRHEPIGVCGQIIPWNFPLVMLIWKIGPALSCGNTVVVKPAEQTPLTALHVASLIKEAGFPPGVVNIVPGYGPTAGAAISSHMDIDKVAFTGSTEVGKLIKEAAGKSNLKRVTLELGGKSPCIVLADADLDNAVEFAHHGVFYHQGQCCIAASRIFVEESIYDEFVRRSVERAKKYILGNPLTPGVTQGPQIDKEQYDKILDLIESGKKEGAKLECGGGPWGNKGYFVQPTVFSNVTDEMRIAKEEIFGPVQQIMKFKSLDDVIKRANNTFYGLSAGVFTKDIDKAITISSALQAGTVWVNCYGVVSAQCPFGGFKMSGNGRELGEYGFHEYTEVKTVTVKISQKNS
HPGD block = HPGD (human) dehydrogenase inhibition; purified HPGD, NADH fluorescence kinetic, PGE2 substrate; Potency, µM, for inactives: at the top dose activity change, negative = inhibition, usual class: inhibitors; 150,000 tested, 4.3% active; further: potency means the concentration at half of the fitted maximal effect
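NADH formation kinetics: reaction with 30 uM PGE2 and 1 mM NAD+ (final), 20 nM enzyme, Tris-HCl pH 8 with Tween 20, after 15 min compound preincubation at room temperature. Fluorescence change, last versus first of five reads.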
* hit, by the source's call; ? = inconclusive; nt = not tested or not shown; [ ] = another dose, or the depositor's remark. The list is not random: actives were taken first. Their share in the collection is about 9%. Unless noted, the call rests on the fitted dose curve; in most records, active means well fitted inhibition curve with a large enough effect (not every such curve was filed as active); inconclusive means small, poorly fitted or top-dose-only effect, or another doubt; inactive means no such curve, though single readings can be large or run the other way. Unless noted, on the % scale 0 is the no-effect control and ±100 the full control effect.

SMILES	IMPase inh	ALDH1A1 inh	HPGD block
CC1(C(=O)N(Cc2ccccc2)Cc2ccccc2)CC1(Br)Br (stereo unspecified)	0	3%	-7%
O=[N+]([O-])c1cccc(C2=N[C@@H](Cc3ccccc3)CO2)c1	nt	?	-14%
CCN(CC)c1ncnnc1-c1ccccc1	nt	-6%	-2%
COc1ccccc1OCC(=O)c1[nH]c(C)c(C(C)=O)c1C	9	1%	-9%
CCNC(=O)NC(=O)CSc1ccccc1F	nt	10%	4%
Cc1ccc(C(=O)CC2(O)C(=O)N(CN3CCOCC3)c3ccccc32)cc1 (stereo unspecified)	-5	14µM*	-15%
COc1ccc(CN2CCN(C(=O)c3ccco3)CC2)cc1OC	nt	20µM*	nt
COC(=O)C1=C(C)NC(=O)NC1c1ccc(-c2ccccc2Cl)o1 (stereo unspecified)	nt	10µM*	nt
CC(C)CNS(=O)(=O)c1ccc(S(=O)(=O)N2CCN(CCC#N)CC2)cc1	-4	7%	-5%
CN(CC(=O)OCC(N)=O)S(=O)(=O)c1ccc(Cl)cc1	nt	6%	nt
Cc1sc(NC(=O)/C=C/C(=O)O)c(C(N)=O)c1-c1ccc(C(C)(C)C)cc1	nt	13µM*	25µM*
NC(=O)c1c(NC(=S)Nc2ccccc2)sc2c1CCCC2	nt	7.9µM*	nt
O=C(CSc1cccc[n+]1[O-])Nc1cccc(Oc2ccccc2)c1	nt	5%	nt
CCOc1cc(/C=C2/C(=O)ON=C2C)ccc1OCc1ccccc1	nt	-6%	nt
Cc1ccc(CCP(=O)(O)CN2CCCCC2)cn1	nt	12%	-2%
Cc1nn(-c2cc(Cl)ccc2Cl)c(C)c1C(=O)O	nt	6%	nt
CNc1nc(Nc2ccc(Br)cc2)nc(N)c1[N+](=O)[O-]	nt	2%	-10%
COC(=O)c1ccc(C(=O)OC)c(-n2c(=O)c3ccccc3c3ccccc3c2=O)c1	?	?	-24%
N#Cc1ccc(CS(=O)(=O)c2nc3ccccc3s2)cc1	nt	?	-3%
O=C(Nc1ccccn1)C1COc2ccccc2O1 (stereo unspecified)	0	-4%	-18%
COc1ccc2c(c1)C(NC(C)=O)C(=O)N2C (stereo unspecified)	4	1%	2%
CCOc1cc(/C=N/NC(=O)C(=O)N2CCCC2)ccc1O	nt	0%	nt
CC(C)CNC(=O)CC(=O)N/N=C/c1ccc(Br)cc1	11	0.89µM*	16µM*
CNC(=O)[C@@H]1O[C@@H](n2cnc3c(N)ncnc32)[C@@H](O)[C@H]1O	-9	nt	nt
Cc1cc(=O)[nH]c(SCc2nc3ccccc3n2Cc2ccccc2)n1	0	1%	28µM*
SMILES	IMPase inh	ALDH1A1 inh	HPGD block
COc1ccc(C(=O)N/C(=C\c2ccco2)C(=O)NCCCn2ccnc2)cc1	4	-9%	-15%
CCCCCCCCCCCCCCCC(=O)OCC(O)C1OC(=O)C(O)=C1O (stereo unspecified)	nt	-9%	-14%
Cc1ccccc1NC(=O)C(Cl)=C(Cl)Cl	nt	-2%	nt
CCN(CC)c1ccc(C2=NNC(=O)CC2C)cc1[N+](=O)[O-] (stereo unspecified)	-1	13µM*	-14%
O=C(COC(=O)c1cc(-c2ccccc2)nc2ccccc12)Nc1ccc2c(c1)OCO2	-12	10%	-7%
O=C(NC1CCCC1)C(c1ccncc1)N(C(=O)c1csnn1)C1CCCC1 (stereo unspecified)	nt	13µM*	nt
OCCN(Cc1ccccc1)Cc1ccc(Cl)cc1Cl	3	?	-4%
CN(C)S(=O)(=O)c1ccc(Cl)c(NC(=O)c2ccncc2)c1	nt	11µM*	-2%
CNC(=O)CSc1nnc(SCCC(=O)O)s1	nt	3%	-13%
CCCCCCn1c(CN2CCCCC2CC)nc2c1c(=O)n(C)c(=O)n2C (stereo unspecified)	-6	6%	-10%
CCOc1ccccc1NC(=O)C(=O)N/N=C/c1cc(Br)ccc1O	nt	7%	nt
CC(=O)CC(=O)Nc1ccc(Nc2ccccc2)cc1	nt	6%	-9%
CCOc1ccc(C(C)=O)cc1CSc1nnc(-c2ccoc2C)n1N	11	22µM*	14µM*
CCOc1ccc(C(=O)NC(=S)Nc2ccc(N3CCCCC3)cc2)cc1[N+](=O)[O-]	nt	11µM*	32µM*
O=C(Cc1coc(-c2ccc(F)cc2)n1)N1CCOCC1	?	3%	-6%
CCC1(C)CC(CCN(Cc2ccco2)C(C)=O)(c2ccccc2)CCO1 (stereo unspecified)	nt	2%	nt
COc1ccccc1N1C(=O)N(C(C)=O)C2C1Nc1ccccc1N2C (stereo unspecified)	10	1.8µM*	-10%
CC(CCc1ccccc1)NC(=O)c1ccco1 (stereo unspecified)	?	0%	-17%
COc1ccc(/C=C/C(=O)Nc2ccc(OC)nc2)cc1	nt	-10%	-12%
CCOC(=O)c1ccc(NC(=O)CN2CCc3ccccc3C2)cc1	15	14µM*	-26%
Cc1cccc(Nc2ccccc2C(=O)O)c1C	8[20.6 µM]	-3%	-11%
COC(=O)C1=C(C)Nc2nnnn2C1c1ccco1 (stereo unspecified)	-7	10µM*	?
CCC(=O)Nc1ccc(C(=O)NCc2ccccn2)cc1	nt	5%	nt
Cc1ccccc1OCC(=O)NNC(=S)NC(=O)c1ccccc1[N+](=O)[O-]	nt	3%	-2%
O=C(O)c1ccccc1C(=O)NNc1ccc(F)cc1	0	7.9µM*	?
SMILES	IMPase inh	ALDH1A1 inh	HPGD block
Cn1ccnc1SCC(=O)Nc1cccc2ccccc12	-1	0%	25µM*
COCCn1c(=N)c(C(=O)NC2CCCC2)cc2c(=O)n3cc(C)ccc3nc21	2	nt	nt
CCOc1ccccc1NC(=O)c1cc(C(=O)Nc2ccccc2OCC)cc(N2C(=O)CCC2=O)c1	nt	-2%	nt
Cc1ccc(S(=O)(=O)Nc2ccc(NC(=O)c3c(F)c(F)c(F)c(F)c3F)cc2)cc1	nt	-5%	nt
O=C(CSc1nnc(-c2ccco2)n1Cc1ccccc1)OC1CCCCC1	0	?	25µM*
Cc1ccc(NC(=O)Nc2ccno2)cc1	nt	14%	nt
CN1CCS/C1=C/C=C1/SC(=S)N(Cc2ccccc2)C1=O	nt	1µM*	-14%
CC(C)c1nnc(SCC(=O)NCc2ccco2)n1C	-4	2%	-6%
COc1ccccc1C(=O)NNC(=S)NC(=O)c1ccco1	2	-6%	nt
Cc1nnc(SCc2ccccc2)[nH]c1=O	nt	7.1µM*	nt
COc1cc(C(=S)N2CCOCC2)ccc1OS(=O)(=O)c1ccc(NC(C)=O)cc1	nt	4%	-9%
COC(=O)C1C(=O)C2=C(CC1C)Nc1ccccc1NC2c1cccs1 (stereo unspecified)	nt	-7%	nt

Screens as filed in PubChem BioAssay.
